Activity calls are given as the source filed them.
Experiments:
Albumin (Bos taurus) = Albumin (Bos taurus) (UniProt P02769); assay: bovine serum albumin binders on microarray, profiling panel, artefact control for SMM control protein annotation, biochemical, small-molecule microarray, Alexa647 label, 635/667 nm fluorescence (AID 1118); details: BSA-A647 binding, fluorescence 635 nm, higher = more signal;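 further: score merges 667 nm emission intensity and signal-to-noise per printed compound spot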
Chain of Albumin (Bos taurus) (P02769 whole entry, looked up): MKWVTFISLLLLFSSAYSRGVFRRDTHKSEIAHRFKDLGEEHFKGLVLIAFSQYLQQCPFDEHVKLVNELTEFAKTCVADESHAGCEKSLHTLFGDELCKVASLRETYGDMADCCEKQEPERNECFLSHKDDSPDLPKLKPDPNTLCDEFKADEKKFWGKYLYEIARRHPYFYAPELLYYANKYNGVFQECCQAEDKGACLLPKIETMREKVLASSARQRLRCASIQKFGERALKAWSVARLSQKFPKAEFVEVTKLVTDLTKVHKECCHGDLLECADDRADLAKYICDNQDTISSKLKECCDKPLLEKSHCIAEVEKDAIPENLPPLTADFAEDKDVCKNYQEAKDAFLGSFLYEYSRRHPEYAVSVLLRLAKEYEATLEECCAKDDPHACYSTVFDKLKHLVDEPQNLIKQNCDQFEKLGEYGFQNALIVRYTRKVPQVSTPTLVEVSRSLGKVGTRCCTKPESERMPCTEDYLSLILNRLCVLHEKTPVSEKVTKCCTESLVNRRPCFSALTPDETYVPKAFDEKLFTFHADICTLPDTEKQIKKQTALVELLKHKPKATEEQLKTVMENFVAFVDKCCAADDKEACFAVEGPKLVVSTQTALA

[1] = small-molecule microarray binders of probe aXIP, primary screen, biochemical, NeuroSMM set, 635/667 nm fluorescence (AID 1119); details: higher = more signal, called active from +8 up or from −8 down;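 further: probe is the protein aXip251-270 applied at 1 µg/mL to compound-printed slides; binding of probe to printed compounds measured as 667 nm fluorescence plus signal to noise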
[2] = small-molecule binders of probe aNOTCH3, primary screen, biochemical, small-molecule microarray, 635/667 nm fluorescence (AID 1120); details: higher = more signal;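 further: probe is a biotin-tagged antibody raised against NOTCH3 rather than NOTCH3 protein; score merges spot fluorescence near 667 nm with spot signal to noise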
[3] = small-molecule binders of probe aNOTCH2, primary screen, biochemical, small-molecule microarray, 635/667 nm fluorescence (AID 1121); details: higher = more signal;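 further: score merges feature fluorescence read at 667 nm with its signal to noise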
[4] = target: Carbonic anhydrase 2 (Homo sapiens) (UniProt P00918); assay: CAII small-molecule binders, profiling panel, biochemical, small-molecule microarray, Alexa647-labelled CAII (AID 1122); details: CAII-A647 binding fluorescence, higher = more signal
[5] = COS7 lysate on small-molecule microarray, probe aHis, 635 nm (AID 1123); details: COS7 cell lysate, fluorescence, higher = more signal;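 further: z-score combines 667nm fluorescence intensity with signal-to-noise per printed compound spot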
[6] = compound binding in COS7 lysate, probe aLAP1, primary screen, cell lysate, small-molecule microarray (AID 1124); details: probe aLAP1, fluorescence, higher = more signal;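 further: lysate comes from COS7 cells expressing LAP1 and is applied at 0.3 µg/mL; score merges spot fluorescence near 667 nm with signal-to-noise over triplicate slides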
Sam68 (KHDRBS1) = assay: Sam68 small-molecule binders, primary screen, biochemical, small-molecule microarray, 635 nm fluorescence (AID 1125); details: small-molecule microarray binding, higher = more signal;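 further: score merges 667 nm channel intensity with signal to noise over triplicate slides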
[7] = test system: Chordin-like protein 2 (CHRDL2); assay: CHRDL2 small-molecule binders, primary screen, biochemical, small-molecule microarray, 635 nm fluorescence (AID 1126); details: small-molecule microarray binding, fluorescence 635 nm; higher = more signal;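 further: printed compound slides probed with Chrdl2 protein at 4 µg/mL for 1 h at 4 C; score merges 667 nm emission intensity with signal to noise over three replicate slides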
[8] = target: Concanavalin-A (Canavalia ensiformis) (UniProt P02866); assay: ConA small-molecule binders, primary screen, artefact control for SMM control protein annotation, biochemical, small-molecule microarray, Alexa647 label, 635 nm (AID 1127); details: ConA-A647 binding fluorescence, higher = more signal;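 further: z combines 667 nm emission intensity with signal-to-noise across three replicate slides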
Chain of Concanavalin-A (Canavalia ensiformis) (P02866 whole entry, looked up): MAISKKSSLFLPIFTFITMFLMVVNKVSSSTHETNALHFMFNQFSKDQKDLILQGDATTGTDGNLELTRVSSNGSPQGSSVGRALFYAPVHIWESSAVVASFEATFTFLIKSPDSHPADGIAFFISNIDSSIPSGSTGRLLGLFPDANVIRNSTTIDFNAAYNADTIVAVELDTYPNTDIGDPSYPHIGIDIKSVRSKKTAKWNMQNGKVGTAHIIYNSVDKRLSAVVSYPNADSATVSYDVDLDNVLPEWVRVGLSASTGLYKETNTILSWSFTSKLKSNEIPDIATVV

[9] = anti-His antibody binders, primary screen, artefact control for SMM control protein annotation, biochemical, small-molecule microarray, 635 nm fluorescence (AID 1128); details: anti-His Alexa647 antibody binding, higher = more signal;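 further: score merges feature fluorescence with signal-to-noise for each printed compound spot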
[10] = test system: Human papillomavirus type 1a E7 protein (residues 1-88); assay: HPV1a E7 small-molecule binders, primary screen, biochemical, small-molecule microarray, residues 1-88, 635 nm (AID 1129); details: small-molecule microarray binding, fluorescence 635 nm; higher = more signal
[11] = target: Focal adhesion kinase 1 (Homo sapiens) (UniProt Q05397); assay: small-molecule microarray binders of FAK, primary screen, biochemical, 635/667 nm fluorescence, BSA, DTT (AID 1130); details: PTK2 binding, 635 nm fluorescence, higher = more signal;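 further: composite of spot emission at 667 nm and signal to noise over triplicate slides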
Chain of Focal adhesion kinase 1 (Homo sapiens) (Q05397 whole entry, looked up): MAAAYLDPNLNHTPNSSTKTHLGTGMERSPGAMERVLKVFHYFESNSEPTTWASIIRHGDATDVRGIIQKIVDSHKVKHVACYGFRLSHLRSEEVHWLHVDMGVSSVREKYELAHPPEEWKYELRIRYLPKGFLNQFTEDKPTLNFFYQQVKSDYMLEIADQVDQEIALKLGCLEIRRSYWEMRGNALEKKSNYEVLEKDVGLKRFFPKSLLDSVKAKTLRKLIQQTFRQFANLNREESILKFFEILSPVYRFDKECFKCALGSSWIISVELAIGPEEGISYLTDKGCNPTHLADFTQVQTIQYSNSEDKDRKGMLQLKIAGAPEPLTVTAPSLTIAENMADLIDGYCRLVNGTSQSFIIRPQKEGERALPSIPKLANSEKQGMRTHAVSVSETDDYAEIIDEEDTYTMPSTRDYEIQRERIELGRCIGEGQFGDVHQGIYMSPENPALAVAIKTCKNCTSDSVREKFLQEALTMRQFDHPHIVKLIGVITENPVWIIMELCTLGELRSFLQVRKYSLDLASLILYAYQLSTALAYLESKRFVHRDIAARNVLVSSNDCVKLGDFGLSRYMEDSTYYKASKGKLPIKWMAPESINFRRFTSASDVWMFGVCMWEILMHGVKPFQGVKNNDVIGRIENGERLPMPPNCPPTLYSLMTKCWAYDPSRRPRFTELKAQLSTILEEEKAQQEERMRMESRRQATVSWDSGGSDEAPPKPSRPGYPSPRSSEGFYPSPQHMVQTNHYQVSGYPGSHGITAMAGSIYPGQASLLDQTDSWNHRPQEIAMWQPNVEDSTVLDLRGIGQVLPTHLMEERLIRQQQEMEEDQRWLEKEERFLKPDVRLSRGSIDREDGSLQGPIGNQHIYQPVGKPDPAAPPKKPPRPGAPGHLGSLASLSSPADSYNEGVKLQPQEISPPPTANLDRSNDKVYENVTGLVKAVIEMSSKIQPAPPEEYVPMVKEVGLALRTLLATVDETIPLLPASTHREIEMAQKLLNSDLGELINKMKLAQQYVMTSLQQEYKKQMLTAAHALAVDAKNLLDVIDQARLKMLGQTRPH

[12] = test system: Fibrinogen (Alexa647-labelled); assay: fibrinogen binders on compound microarrays, profiling panel, artefact control for SMM control-protein annotation, biochemical, small-molecule microarray, 635/667 nm fluorescence (AID 1131); details: fibrinogen-A647 binding fluorescence, higher = more signal;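 further: z-score merges 667 nm fluorescence with per-spot signal-to-noise over triplicate slides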
[13] = target: Follistatin (Homo sapiens) (UniProt P19883); assay: follistatin binders on small-molecule microarrays, primary screen, biochemical, small-molecule microarray, 635/667 nm fluorescence (AID 1132); details: FST binding, 635 nm fluorescence, higher = more signal
Chain of Follistatin (Homo sapiens) (P19883 whole entry, looked up): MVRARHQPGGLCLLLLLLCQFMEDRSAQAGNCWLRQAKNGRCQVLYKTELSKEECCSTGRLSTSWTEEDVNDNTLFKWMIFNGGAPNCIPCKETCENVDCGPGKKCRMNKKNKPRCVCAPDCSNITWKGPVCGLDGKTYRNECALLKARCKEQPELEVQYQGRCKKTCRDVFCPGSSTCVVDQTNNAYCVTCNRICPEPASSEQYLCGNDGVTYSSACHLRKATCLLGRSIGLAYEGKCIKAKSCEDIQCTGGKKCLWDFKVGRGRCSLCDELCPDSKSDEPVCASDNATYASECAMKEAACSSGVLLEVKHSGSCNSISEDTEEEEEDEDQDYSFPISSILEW

[14] = target: Fibroblast growth factor 2 (Homo sapiens) (UniProt P09038); assay: FGF2 binders on small-molecule microarrays, primary screen, biochemical, small-molecule microarray, 635/667 nm fluorescence (AID 1133); details: small-molecule microarray binding, FGF2, fluorescence 635/667; higher = more signal
Chain of Fibroblast growth factor 2 (Homo sapiens) (P09038 whole entry, looked up): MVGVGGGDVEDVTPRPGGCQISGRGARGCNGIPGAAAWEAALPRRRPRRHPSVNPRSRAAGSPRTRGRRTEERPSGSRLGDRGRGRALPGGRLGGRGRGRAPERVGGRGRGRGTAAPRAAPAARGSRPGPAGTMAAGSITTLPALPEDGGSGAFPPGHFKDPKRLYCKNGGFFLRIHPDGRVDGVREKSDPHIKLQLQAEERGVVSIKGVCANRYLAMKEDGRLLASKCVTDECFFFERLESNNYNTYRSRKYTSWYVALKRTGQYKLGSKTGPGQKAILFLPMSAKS

[15] = mitochondrial membrane potential change in A549 cells, profiling panel, cell-based, JC-1 fluorescence, basal, 24 h, 100 nL (AID 1138); details: higher = more signal;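 further: A549 lung adenocarcinoma cells under basal conditions with no added stimulus; test concentration not given here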
Lefty1 = Lefty1 binders on small-molecule microarrays, primary screen, biochemical, small-molecule microarray, 635/667 nm fluorescence (AID 1139); details: small-molecule microarray binding, fluorescence 635/667; higher = more signal
[16] = test system: wheat germ agglutinin (Triticum aestivum), Alexa647-labelled; assay: wheat germ agglutinin binders on compound microarrays, profiling panel, artefact control for SMM control-protein annotation, biochemical, small-molecule microarray, 635/667 nm fluorescence (AID 1140); details: WGA-A647 binding, 635 nm fluorescence, higher = more signal;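 further: score merges 667 nm feature emission with signal to noise over triplicate slides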
[17] = target: Luciferin 4-monooxygenase (Photinus pyralis) (UniProt P08659); assay: firefly luciferase enzyme inhibitors, primary screen, biochemical, luminescence, purified enzyme, 2006 set (AID 1141); details: SteadyGlo luminescence, 30 min, higher = more signal, called active from +8 up or from −8 down;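 further: cell-free assay with purified firefly luciferase at 100 ng per well in PBS; test concentration not given here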
Chain of Luciferin 4-monooxygenase (Photinus pyralis) (P08659 whole entry, looked up): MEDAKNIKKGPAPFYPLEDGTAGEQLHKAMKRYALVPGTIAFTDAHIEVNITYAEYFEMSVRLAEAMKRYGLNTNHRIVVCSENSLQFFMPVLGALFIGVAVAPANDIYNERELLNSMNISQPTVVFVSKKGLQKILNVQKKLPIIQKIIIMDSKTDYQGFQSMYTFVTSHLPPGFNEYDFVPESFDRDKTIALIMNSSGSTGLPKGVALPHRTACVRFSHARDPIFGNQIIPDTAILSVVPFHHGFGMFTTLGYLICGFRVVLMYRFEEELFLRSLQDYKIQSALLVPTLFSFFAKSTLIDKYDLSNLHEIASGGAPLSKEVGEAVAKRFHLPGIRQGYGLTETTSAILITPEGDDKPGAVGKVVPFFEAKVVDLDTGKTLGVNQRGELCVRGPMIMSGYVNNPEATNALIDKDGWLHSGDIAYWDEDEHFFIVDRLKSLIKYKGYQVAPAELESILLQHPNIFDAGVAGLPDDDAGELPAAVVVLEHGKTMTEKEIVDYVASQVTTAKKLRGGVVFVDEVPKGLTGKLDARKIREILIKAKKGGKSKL

| SMILES | composite z-score (Albumin (Bos taurus)) | composite Z-score [1] | composite z-score [2] | composite z-score [3] | composite z-score [4] | composite z-score [5] | composite z-score [6] | composite z-score (Sam68 (KHDRBS1)) | composite z-score [7] | composite z-score [8] | composite z-score [9] | composite z-score [10] | composite z-score [11] | composite z-score [12] | composite z-score [13] | composite z-score [14] | z-score [15] | composite z-score (Lefty1) | composite z-score [16] | z-score [17] |
| --- | --- | --- | --- | --- | --- | --- | --- | --- | --- | --- | --- | --- | --- | --- | --- | --- | --- | --- | --- | --- |
| C[C@H]1C=CCC(=O)OC[C@H](C)C(=O)N2CCC[C@H]2C(=O)OC1 | -0.68 | 0.472 (inactive) | -0.161 | -0.115 | -0.656 | -0.802 | 0.374 | -0.374 | 1.62 | -0.35 | -0.637 | -1.44 | -0.943 | -1.09 | 1.43 | 2.01 | -0.823 | 1.61 | -1.18 | 1.32 (inactive) |
| O=C1[C@H]2CCn3c(=O)n(-c4ccccc4)c(=O)n3[C@H]2[C@H](O)[C@@H]2O[C@H]12 | 0.0407 | -0.916 (inactive) | -0.177 | -0.0651 | 0.0463 | 0.178 | -0.34 | -0.319 | 0.37 | 0.218 | -0.0114 | 0.301 | -0.339 | 0.418 | -0.0705 | 0.127 | 0.718 | 0.278 | 0.465 | 0.0786 (inactive) |
| CCOC(=O)[C@H](Cc1ccccc1)NC(=O)CCC1CC(OC(=O)NCc2ccc3c(c2)OCO3)CC2(CCCC(COC(=O)NCCOC)O2)O1 (stereo not given in full) | -0.756 | 0.0786 (inactive) | 0.163 | -0.0785 | 0.134 | 0.577 | -0.172 | 1.3 | 0.379 | 1.06 | 0.431 | 1.14 | -0.341 | 0.69 | 0.808 | 0.455 | -0.599 | 1.26 | 0.581 | 0.724 (inactive) |
| COC(=O)[C@H](C)NC(=O)CCC1CC(OC(=O)NCc2cccc3ccccc23)CC2(CCCC(COC(=O)NCc3cccc(C(F)(F)F)c3)O2)O1 (stereo not given in full) | 0.845 | 0.15 (inactive) | 0.106 | -0.0846 | 0.15 | 1.78 | 0.0331 | 1.31 | 0.293 | 1.12 | 1.12 | 0.818 | 0.0625 | 0.83 | 0.928 | 0.657 | 1.43 | 0.526 | 0.48 | -0.552 (inactive) |
| CCOC(=O)[C@H](CC(C)C)NC(=O)CCC1CC(OC(=O)NCc2ccc3c(c2)OCO3)CC2(CCCC(COC(=O)NCCC(C)C)O2)O1 (stereo not given in full) | 0.42 | 0.231 (inactive) | -0.0555 | -0.112 | 0.515 | 0.298 | 0.0199 | -0.557 | -0.085 | -0.746 | 0.348 | -0.438 | 0.0454 | -0.27 | -0.14 | 0.279 | 0.471 | 0.172 | 0.182 | 0.537 (inactive) |
| C[C@]12CCC3c4ccc(OCC5CO5)cc4CCC3C1CC[C@@H]2O (stereo not given in full) | 0.754 | 0.257 (inactive) | -0.0932 | 0.0365 | 0.646 | 0.528 | 0.414 | 0.759 | 0.118 | 0.961 | 1.19 | 1.14 | 0.492 | 1 | 0.137 | -0.2 | 4.51 | -0.005 | 1.05 | -0.466 (inactive) |
| COC(=O)CC=C[C@@H](C)[C@@H](C=NOC[C@@H](C)[C@H](OCc1ccccc1)C(C)C)NS(=O)(=O)c1ccc(C)cc1 | -1.05 | 0.216 (inactive) | -0.161 | -0.216 | -0.351 | -0.342 | 0.102 | -0.135 | 0.271 | -0.596 | 1.82 | -0.588 | -0.424 | -1.52 | 0.131 | 0.0249 | -0.48 | 0.329 | -1.57 | 0.419 (inactive) |
| O=C1C=C[C@@H](O)[C@@H]2[C@@H]3C(=O)N(C4CCCCC4)C(=O)[C@@H]3CC[C@@H]12 | 0.13 | -0.388 (inactive) | 0.0738 | -0.126 | 0.143 | 0.214 | 0.196 | 0.595 | 0.542 | 0.273 | 0.575 | 0.55 | 0.431 | 0.831 | 1.21 | 0.826 | 1.09 | 0.629 | 0.0297 | -0.611 (inactive) |
| CCOC(=O)[C@H](Cc1ccccc1)NC(=O)CCC1CC(OC(=O)NCc2cccc3ccccc23)CC2(CCCC(COC(=O)NCc3ccc4c(c3)OCO4)O2)O1 (stereo not given in full) | 0.85 | 0.464 (inactive) | 0.0824 | -0.148 | 0.509 | 0.831 | 0.404 | 0.477 | -0.054 | 0.0672 | 0.209 | 0.397 | 0.338 | 0.508 | 0.222 | 0.982 | 0.4 | 0.659 | -0.074 | -0.323 (inactive) |
| CO[C@H]1C[C@@H]2C[C@H](O)CC(CC(=O)O[C@@H](C=CCC(C)C)C[C@@H]3CC[C@H](C)[C@@H](C1)O3)O2 | 0.603 | -0.349 (inactive) | 0.0824 | -0.193 | 0.276 | 1.12 | -0.0223 | 1.3 | 0.629 | 0.389 | 0.583 | 0.959 | 0.122 | 0.707 | 0.719 | 0.361 | -0.589 | 0.749 | 0.0954 | -0.0042 (inactive) |
| CO[C@@H]1COC(=O)[C@H](COCc2ccccc2)NC(=O)CC=C[C@@H](C)[C@H](OC)COC(=O)[C@@H](C)NC(=O)CC=C[C@H]1C | -0.764 | -0.0478 (inactive) | 0.127 | -0.126 | -0.557 | -0.887 | -0.184 | 0.0125 | 1.02 | -3.28 | -1.39 | -1.64 | -0.474 | -1.65 | 1.07 | 1.16 | 1.27 | 0.979 | -0.999 | -0.963 (inactive) |
